Results filed as inconclusive are left out. Where a call stands in place of a potency, no number is given. Unmarked numbers belong to inactive results. Calls of active or inactive are those of the source. The call rests on the fitted dose curve; in most records, active means well fitted activation curve with a large enough effect in the repeat runs; inconclusive means weak or mixed curves; inactive means flat fitted curve, though single readings scatter.

The assay is described as follows: A CellTox Green Cytotoxicity Assay to monitor cytotoxicity in HEK293 cells - 24 hour (AID 1224875). Further: nearly all actives have a fitted effect of over 45% in size. To be noted: CellTox Green fluorescence; series mostly up to 76.8 µM. An excerpt:
National Center for Advancing Translational Sciences [NCATS]
NIH Chemical Genomics Center [NCGC]
U.S. Environmental Protection Agency [EPA]
National Institutes of Environmental Health Sciences [NIEHS]
National Toxicology Program [NTP]
Cell-based models are critical for drug discovery. Determining the natural cytotoxic effects resulting from test compounds is an essential research activity. A CellTox Green Cytotoxicity Assay to monitor cytotoxicity in real time of continues cell culture during 40 hours of the compound treatment was used to screen Tox21 10K library compounds in Hek293 cells. CellTox Green Cytotoxicity Assay is a nonlytic, homogeneous, biofluorescent method to measure cytotoxicity in cell culture after experimental manipulation. The assay system uses a proprietary asymmetric cyanine dye that is excluded from viable cells but preferentially stains the dead cell's DNA. […] Viable cells produce no appreciable increases in fluorescence. Therefore, the fluorescence signal produced by the binding interaction with dead cell DNA is proportional to cytotoxicity.
The mixture of Hek293 cell suspension and reagents were dispensed at 600cells/6 ul/well in 1536-well tissue culture treated black solid bottom plates using a Multidrop dispenser. After the assay plates were incubated at a 37 C/5% CO2 incubator for 5 hours, 23 nL of compounds dissolved in DMSO, positive and negative controls was transferred to the assay plate by a pintool work station. The plates were incubated at 37 C for 40 hours. The fluorescence intensity were measured at 0h, 8h, 16h, 24h, 32h and 40h time points using ViewLux plate reader during compound treatment.
Take `C1CSCCS1`: the Potency result is “inactive”. The same measure, in the same setting: next, `COc1cc(C)ccc1C(C)C`: “inactive”.

For `Cc1ccc([N+](=O)[O-])c(N)c1`, the Potency result is “inactive”. Regarding `CC(C)NC[C@@H](O)COc1cccc2ccccc12`, the Potency result was “inactive”.

Turning to `FC(F)(F)C(Cl)(Cl)Cl`, the Potency entry was “inactive”.

Regarding `OCC(CBr)(CBr)CBr`, the Potency result is “inactive”. Regarding `CCOc1ccc(NS(=O)(=O)c2ccc(N)cc2)nn1`, the Potency entry is “inactive”. Regarding `CC(C)=CCC[C@](C)(O)[C@@H]1CC=C(C)CC1`, the Potency result is “inactive”.

Regarding `O=C1CCCCC1C1CCCCC1` (stereo not given), the Potency entry is “inactive”. Consider `CCN(CCCc1ccccc1)CCCc1ccccc1`, for which the Potency result was “inactive”. Regarding `CCCCNC(=S)NCCCC`, the Potency entry is “inactive”.

`CC(C)(C)c1cccc(O)c1`: the Potency entry is “inactive”. With `O=c1oc2c(O)c(O)cc3c(=O)oc4c(O)c(O)cc1c4c23`, the activity change is 21.9% [at 15.8 µM, hits give high values]. As to `CCN[C@H]1CN(CCCOC)S(=O)(=O)c2sc(S(N)(=O)=O)cc21`, the Potency entry was “inactive”. Same read-out and setting: next, `ClC(Cl)Cl`: “inactive”. Take `O=C1N(c2ccccc2)c2ccccc2C1(Cc1ccncc1)Cc1ccncc1`: the Potency result was “inactive”. As for `CN1C(=O)CC(c2ccccc2)C1=O` (stereo not given), the Potency entry is “inactive”. As for `O=C(O)[C@@H]1CSCN1`, the Potency result is “inactive”. As to `CCCCCCCCOC(=O)CCCCCCCCC(=O)OCCCCCCCC`, the Potency entry was “inactive”. With `NC/C=C/C(=O)O`, the Potency result was “inactive”. As for `CCOC(=O)CS`, the Potency result was “inactive”. With `Cc1ccsc1C(=CCCN1CCC[C@@H](C(=O)O)C1)c1sccc1C`, the Potency entry was “inactive”. Regarding `CC(=O)OC1C2(C)CCC(C2)C1(C)C` (stereo not given), the Potency entry is “inactive”. Regarding `CC(=O)Oc1cc(C(C)C)c(OCCN(C)C)cc1C`, the Potency entry is “inactive”.

In the case of `CCOc1ccc(OCC)c(Cl)c1`, the Potency entry was “inactive”. On the same count and under the same terms, next, `CN(C)Cc1ccccc1`: “inactive”. For the molecule `CN1CCN(C2=Nc3ccccc3Oc3ccc(Cl)cc32)CC1`, the Potency entry is “inactive”.

Consider `OC[C@H]1O[C@@H](O[C@H]2[C@H](O)[C@@H](O)[C@H](O)O[C@@H]2CO)[C@H](O)[C@@H](O)[C@H]1O`, for which the Potency entry was “inactive”.

With `OCCN1CCN(CCO)CC1`, the Potency entry was “inactive”. Regarding `CC(C)(CO)[C@@H](O)C(=O)NCCC(=O)O`, the Potency result was “inactive”.

For the molecule `CNCCC(Oc1ccccc1OC)c1ccccc1` (stereo not given), the Potency result was “inactive”. The same measure, in the same setting: as for `CC(C)c1ccccc1`, the entry is “inactive”; as for `Cc1c(N)cccc1N`, “inactive”; as for `CCOC(=O)C1CC(=O)C(=C(O)C2CC2)C(=O)C1` (stereo not given), “inactive”. With `Cc1nnc(SCC2=C(C(=O)O)N3C(=O)[C@@H](NC(=O)Cn4cnnn4)[C@H]3SC2)s1`, the Potency entry is “inactive”. Regarding `CN1CCC[C@@H]1Cc1c[nH]c2ccc(CCS(=O)(=O)c3ccccc3)cc12`, the Potency entry was “inactive”. On the same count and under the same terms, next, `O=C(O)[C@@H](O)[C@H](O)[C@H](O)[C@@H](O)C(=O)O`: “inactive”. On the same count and under the same terms, as for `CN1CCN(C2=Nc3cc(F)ccc3Cc3ccccc32)CC1`, the entry is “inactive”; as for `O=[N+]([O-])c1nccn1CO[C@@H](CO)[C@H](O)CO`, “inactive”.

Take `CN1CCN(N)CC1`: the Potency entry is “inactive”.

(Values after PubChem BioAssay (Tox21).)
